This is an account of results in PubChem BioAssay (NCI).

Structures are written as SMILES. Compounds without any hit were thinned out: in the full panel of roughly 79,000, 15% have a hit. Unmarked numbers belong to inactive results. Calls of active or inactive are those of the source. Cut-off read from the data, not from the text of the source: active = growth inhibition above about 70%; inactive = the rest.

Experiment [1] in a line: NCI Yeast Anticancer Drug Screen. Data for the rad50 strain (AID 155).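 Note: 0% = growth of vehicle-only cultures of the same strain.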 Conditions: S. cerevisiae rad50 strain growth inhibition; at 50.0 µM; hits give high values. In a few lines: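 Vehicle-treated cultures provide the reference for the growth inhibition reported for compound-exposed, repair-deficient yeast.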
Experiment [2] can be described thus: NCI Yeast Anticancer Drug Screen. Data for the mec2-1 strain (AID 157). Conditions: S. cerevisiae mec2-1 strain, at 50.0 µM, hits give high values. Summed up: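 Yeast mec2-1 mutant treated with compound. Readout: growth inhibition vs vehicle controls.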
Experiment [3] in a line: NCI Yeast Anticancer Drug Screen. Data for the sgs1 mgt1 strain (AID 161).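 Note: 0% = growth of cultures given vehicle only.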 Conditions: S. cerevisiae sgs1 mgt1 strain, at 50.0 µM, hits give high values. Summed up:
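Mutant yeast exposed to compound; growth scored against vehicle-only wells.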

Experiment [4] is described as follows: NCI Yeast Anticancer Drug Screen. Data for the cln2 rad14 strain (AID 165).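 Note: 0% = growth equal to vehicle treated cultures.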 Conditions: S. cerevisiae cln2 rad14 strain, at 50.0 µM, hits give high values. Summed up:
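cln2 rad14 yeast strain; compound exposure; growth inhibition read vs vehicle controls.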

Experiment [5] in a line: NCI Yeast Anticancer Drug Screen. Data for the bub3 strain (AID 167). Particulars: S. cerevisiae bub3 mutant strain, at 50.0 µM, hits give high values. In a few lines: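 Mutant yeast screening strain plus compound; vehicle-treated cultures serve as the 0% inhibition reference.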
Experiment [6] can be described thus: NCI Yeast Anticancer Drug Screen. Data for the mlh1 rad18 strain (AID 175). Conditions: S. cerevisiae mlh1 rad18 strain growth inhibition; at 50.0 µM; hits give high values. In a few lines: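 Yeast w/ defined DNA-repair lesions; compound exposure; growth vs vehicle controls → % inhibition.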

For `O=C(NCCCl)NC(Cc1ccccc1)Cc1ccccc1`, the growth inhibition was 6.65% in experiment [1]; 10.7% in experiment [2]; 15% in experiment [3]; 53.7% in experiment [4]; 2.1% in experiment [5]; 31.4% in experiment [6].
As for `COC1(OC)C(c2ccco2)C(C#N)(C#N)C1(OC)OC` (stereo not drawn), the growth inhibition was -5.65% in experiment [1]; -1.95% in experiment [2]; -8.05% in experiment [3]; -38% in experiment [4]; -4.85% in experiment [5]; -0.9% in experiment [6].
As to `CCN(CC)C(=O)N1C=CC(C)C=C1`, the growth inhibition is -30.4% in experiment [1]; -15.1% in experiment [2]; -15.4% in experiment [3]; -43.1% in experiment [4]; 10.9% in experiment [5]; 5.5% in experiment [6].
`Cc1ccccc1C1OC2=C(Nc3ccc(Cl)cc3N2)C1=O` (stereo not drawn): the growth inhibition in experiment [1] is 15.6%; in experiment [2] it was -1.65%; in experiment [3], 10.3%; in experiment [4] it was 9.85%; in experiment [5], -11.8%; in experiment [6] it was 25.2%.
For the molecule `C=C1C(=O)O[C@H]2/C=C(/C)C3=CC(=O)[C@@](C)(C[C@@H](OC(=O)/C(C)=C\C)C12)O3` (stereo partly drawn), the growth inhibition in experiment [1] is 73.5% (active); in experiment [2] it was 80.8% (active); in experiment [3] it was 81.2% (active); in experiment [4] it was 64.8%; in experiment [5], 77.9% (active); in experiment [6] it was 75.8% (active).
As to `CC1=C(C)OCC1`, the growth inhibition in experiment [1] was 8.9%; in experiment [2] it was 4%; in experiment [3], 9.25%; in experiment [4], 7.85%; in experiment [5] it was 4.2%; in experiment [6], 5.5%.
`CC(=O)Nc1ccc(S(=O)(=O)N/N=C/C(=O)O)cc1`: the growth inhibition in experiment [1] is -15.6%; in experiment [2], -32.4%; in experiment [3], -40%; in experiment [4] it was -22.4%; in experiment [5], 5.4%; in experiment [6] it was -16.6%.
Take `C/C(CCc1cccc([N+](=O)[O-])c1)=N\NC(N)=O`: the growth inhibition in experiment [1] was -19.1%; in experiment [2], -10.5%; in experiment [3], -6.5%; in experiment [4], -1.95%; in experiment [5], 7.4%; in experiment [6], -29.5%.
`Cc1ccc(C2(O)CCCCC2)cc1`: the growth inhibition in experiment [1] was -9.8%; in experiment [2], -8.45%; in experiment [3], -32%; in experiment [4], 26.2%; in experiment [5], -8.95%; in experiment [6], 7.1%.
Consider `c1cncc(Cc2nc3ccccc3[nH]2)c1`, for which the growth inhibition in experiment [1] is -26.9%; in experiment [2], -2.5%; in experiment [3], -22.9%; in experiment [4], -11.7%; in experiment [5], -5.1%; in experiment [6] it was -34%.
Regarding `CCCC(=O)n1[nH]c(=O)n(C(C)(C)C)c1=O`, the growth inhibition in experiment [1] was 2.3%; in experiment [2], -7.65%; in experiment [3], 14.8%; in experiment [4], 6.4%; in experiment [5], 7.5%; in experiment [6], -22.8%.
Regarding `CCOC(=O)C1=NNC(=O)C1`, the growth inhibition in experiment [1] is 4.4%; in experiment [2], -2.95%; in experiment [3], 2.35%; in experiment [4] it was 9.85%; in experiment [5], -0.3%; in experiment [6] it was 4.75%.
For `O=[N+]([O-])C1(CO)COC2(OC1)c1ccccc1-c1ccccc12`, the growth inhibition in experiment [1] is 0.5%; in experiment [2] it was -7.2%; in experiment [3], -21.6%; in experiment [4], 11.8%; in experiment [5], -26.8%; in experiment [6], -0.25%.
In the case of `Cc1noc2cccc(O)c12`, the growth inhibition is 0.95% in experiment [1]; 12.6% in experiment [2]; 15.8% in experiment [3]; 10.9% in experiment [4]; 1.25% in experiment [5]; 34.6% in experiment [6].
Turning to `CC1(C)CC2C(C1=O)C1(C)CCCC2(C)C1=O` (stereo not drawn), the growth inhibition in experiment [1] was -11.8%; in experiment [2], -7.1%; in experiment [3], -26.6%; in experiment [4], -14.8%; in experiment [5] it was 3%; in experiment [6], -46.5%.
For `CC(=Nc1ccc(Cl)cc1)c1ccncc1`, the growth inhibition in experiment [1] was -31.9%; in experiment [2], -14.5%; in experiment [3], -14.8%; in experiment [4] it was -6.4%; in experiment [5], 1.3%; in experiment [6], -1.8%.
In the case of `COC(=O)C1CCC(=O)N1Cc1csc(-c2ccccc2)n1` (stereo not drawn), the growth inhibition in experiment [1] was -12.1%; in experiment [2], -6.95%; in experiment [3], -6.8%; in experiment [4], -24.7%; in experiment [5] it was -14.8%; in experiment [6], -11.8%.
With `COc1ccc(C2CC(c3ccccc3)=Nc3ccccc3S2)cc1OC` (stereo not drawn), the growth inhibition is 0.25% in experiment [1]; -26.3% in experiment [2]; 11.7% in experiment [3]; 4.15% in experiment [4]; 2.4% in experiment [5]; 3.75% in experiment [6].
For `C[N+]1(CC(O)C[N+]2(C)CCCCCC2)CCCCCC1`, the growth inhibition is 11.3% in experiment [1]; 14.1% in experiment [2]; -7.65% in experiment [3]; -6.2% in experiment [4]; -2.9% in experiment [5]; 32.8% in experiment [6].
With `NCc1ccc2ccc3ccccc3c2c1`, the growth inhibition in experiment [1] is 11.1%; in experiment [2], -0.95%; in experiment [3] it was -1.35%; in experiment [4] it was 11.2%; in experiment [5], -4.45%; in experiment [6], 19.7%.
As to `Cn1c(=O)[nH]nc(Br)c1=O`, the growth inhibition in experiment [1] is 2.55%; in experiment [2], -9.7%; in experiment [3], -9%; in experiment [4], -4.75%; in experiment [5], -4.6%; in experiment [6], -24.9%.
With `O=S(=O)(Nc1cc(C(F)(F)F)ccc1Cl)c1ccc(F)cc1`, the growth inhibition in experiment [1] is -24.3%; in experiment [2], -22.4%; in experiment [3] it was -34.4%; in experiment [4] it was 7.5%; in experiment [5], -32.6%; in experiment [6], -8%.
On to `N#CCC(=O)c1ccc(N)cc1`, for which the growth inhibition in experiment [1] was 16.1%; in experiment [2] it was -19.6%; in experiment [3] it was 2.2%; in experiment [4], 13.9%; in experiment [5] it was -11%; in experiment [6] it was 13.4%.
As for `N#CC(NNC(=O)c1ccccc1O)c1cccc(O)c1` (stereo not drawn), the growth inhibition is 10.8% in experiment [1]; -0.25% in experiment [2]; 10.6% in experiment [3]; -6.7% in experiment [4]; 25.7% in experiment [5]; -25% in experiment [6].
`COc1ccc2cc1Oc1ccc(cc1)CC1c3cc(c(OC)cc3CCN1C)Oc1c(O)c(OC)cc3c1C(C2)N(C)CC3` (stereo not drawn): the growth inhibition is 14.6% in experiment [1]; -10.4% in experiment [2]; 10.8% in experiment [3]; 16.2% in experiment [4]; 15.8% in experiment [5]; 1.95% in experiment [6].
For `CCOC(=O)C1=C(Nc2ccc(Cl)cc2Cl)OCC1=O`, the growth inhibition was -12.3% in experiment [1]; -5.85% in experiment [2]; -0.35% in experiment [3]; -13.9% in experiment [4]; -58.5% in experiment [5]; 10.2% in experiment [6].
`O=C1ON(c2ccccc2)C(c2cccc(Cl)c2)N1c1ccccc1` (stereo not drawn): the growth inhibition is 14.1% in experiment [1]; -2.85% in experiment [2]; -3.95% in experiment [3]; 3.25% in experiment [4]; 9.25% in experiment [5]; -16.1% in experiment [6].
As for `CCC(C)(O)C#CC#CC(C)(O)CC` (stereo not drawn), the growth inhibition in experiment [1] was 17.2%; in experiment [2], -22.2%; in experiment [3] it was 22.1%; in experiment [4], 16.6%; in experiment [5], -5.35%; in experiment [6], 22.1%.
As to `CCCCCCCCC(CO)CCCCCC` (stereo not drawn), the growth inhibition in experiment [1] was 15.9%; in experiment [2], -1.05%; in experiment [3], 31.4%; in experiment [4] it was 1.65%; in experiment [5], -6.4%; in experiment [6], 9.15%.
Take `O=C1Cc2c([nH]c3ccccc23)-c2ccccc2N1`: the growth inhibition in experiment [1] was 25.1%; in experiment [2] it was 13.9%; in experiment [3] it was 13.8%; in experiment [4], 5.05%; in experiment [5], 35.8%; in experiment [6] it was 21.1%.
With `O=C(CCC1CCCCC1=O)c1ccc(Br)cc1` (stereo not drawn), the growth inhibition in experiment [1] is 6.2%; in experiment [2], -15.8%; in experiment [3], 12.7%; in experiment [4], -6.95%; in experiment [5] it was -6.55%; in experiment [6] it was -10.2%.
On to `Cc1ccc(NC(=O)Nc2ccc(Cl)c(Cl)c2)c(C)c1`, for which the growth inhibition is -6.05% in experiment [1]; 11.2% in experiment [2]; -1.75% in experiment [3]; -16.6% in experiment [4]; -4.2% in experiment [5]; -20.9% in experiment [6].
In the case of `COC(=O)c1cc2c(o1)Sc1ccccc1NC2=O`, the growth inhibition is -4.3% in experiment [1]; -29.9% in experiment [2]; -12.6% in experiment [3]; 3.65% in experiment [4]; -8.55% in experiment [5]; 10.7% in experiment [6].
On to `CC(C)C(NCc1c(O)ccc2c(-c3ccccc3)cc(=O)oc12)C(=O)O` (stereo not drawn), for which the growth inhibition in experiment [1] was -33.5%; in experiment [2], -21.6%; in experiment [3], -19%; in experiment [4], -12.2%; in experiment [5], -35.5%; in experiment [6], -10.2%.
`CN1Cc2cc3c(cc2-c2ccccc21)OCO3`: the growth inhibition in experiment [1] was -23.7%; in experiment [2], -35.7%; in experiment [3], -44.9%; in experiment [4], 6.4%; in experiment [5] it was -36.5%; in experiment [6] it was -35.6%.
Turning to `COc1ccc(/C(C)=N/NC(N)=S)cc1OC`, the growth inhibition in experiment [1] is 6.65%; in experiment [2] it was -17.9%; in experiment [3] it was 2.45%; in experiment [4] it was 16%; in experiment [5] it was -13.3%; in experiment [6], 3.45%.
Turning to `O=S1(=O)CC2C3CC(Oc4ccccc4)C(C3)C2C1` (stereo not drawn), the growth inhibition was -9.85% in experiment [1]; -6.35% in experiment [2]; -4.2% in experiment [3]; -20.9% in experiment [4]; -26.6% in experiment [5]; -6.5% in experiment [6].
`CCOC(=O)C(=N\Nc1ccccc1)/C(C)=N\NC(N)=S`: the growth inhibition was 13.2% in experiment [1]; -7.45% in experiment [2]; -11.7% in experiment [3]; 8.95% in experiment [4]; 4.5% in experiment [5]; 1.9% in experiment [6].
